# Hit rate of the full screen: of about 280,000 compounds, about 540 (0.19%) were called active. About 2% were inconclusive and are not listed. The call rests on the fitted dose curve; in most records, active means well fitted activation curve with a large enough effect; inconclusive means small, poorly fitted or top-dose-only effect; inactive means flat fitted curve, though single readings scatter. This excerpt belongs to a sample that is enriched for actives.
# Test: Quantitative High-Throughput Screen for Regulators of Epigenetic Control; further: nearly all actives have a fitted effect of over 60% in size; on GFP activation: % of control where 0% means no effect
# Details: murine LDR cells, GFP reporter derepression, 30 h; series mostly up to 53.9 µM; GFP activation: at the top concentration
# How it was run: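 Reporter derepression read as number of fluorescent GFP-positive objects, 20-120 um in size, counted by laser-scanning cytometer. Mouse LDR line with an epigenetically silenced CMV-GFP locus; compound incubation 30 h, 37 C.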
# Potency means the concentration at half of the fitted maximal effect.
SMILES,GFP activation,Potency
CNC(=O)c1ccc(-c2nc(CN3CCc4ccccc43)c(C)o2)cc1,-1.24% (inactive),–
CN(c1ccccc1)c1ccc(/C=c2\s/c(=C(/C#N)C(=O)C(C)(C)C)n(Cc3ccco3)c2=O)cc1,–,6.31 µM (active)
CCOC(=O)CC(=O)CSc1nc(-c2ccccc2)cc(-c2ccc(Cl)cc2)c1C#N,3.16% (inactive),–
Cc1ccc(Cl)cc1N(C)C(=O)C1CCCN(c2ncnc3onc(-c4ccc(F)cc4)c23)C1 (stereo unspecified),-0.432% (inactive),–
CCN1CCN(CCNC(=O)c2ccc(/C=C3/Sc4ccccc4N(Cc4cccc(C)c4)C3=O)cc2)CC1,4.88% (inactive),–
Cc1cccc(C)c1-n1ncc(C(=O)NCCCN2CCCCC2)c1C1CCN(C(=O)OC(C)(C)C)CC1,0% (inactive),–
CC(C)(C)c1ccc(C(=O)N2CCC(c3nc(-c4ccc(S(=O)(=O)N5CCCC5)cc4)no3)CC2)cc1,1.37% (inactive),–
O=C(COc1ccc(Cl)cc1)N(Cc1ccco1)Cc1ccco1,-1.6% (inactive),–
Cc1ccc(Nc2c(-c3ccc(N(C)C)cc3)nc3nc[nH]n23)cc1,-0.937% (inactive),–
Cc1c(CNC(C)c2ccccc2)c(C(=O)O)c(C)n1Cc1c(F)cccc1Cl (stereo unspecified),0.98% (inactive),–
CCOc1cc(-c2nnc(SCC(=O)NC3CCCC3)nc2-c2ccc(OC)c(OCC)c2)ccc1OC,0.833% (inactive),–
COc1ccc(Nc2ncc3c(n2)CCN(C(=O)OC(C)(C)C)C3)cc1,7.82% (inactive),–
CNC(=S)NNC(=O)c1oc2nc(-c3ccccc3)cc(-c3ccco3)c2c1N,–,15.8 µM (active)
CCN1/C(=C/C(=S)Nc2ccccc2)Sc2ccccc21,0.971% (inactive),–
Cc1ccccc1C(=O)Nc1sc2c(c1C(=O)N1CCC(C)CC1)CCCC2,4.81% (inactive),–
COc1ccc(OCc2cn3c(C)cc(C)nc3n2)cc1,-0.866% (inactive),–
COc1ccc(-c2cn3nc(N4CCCC(C(=O)NCCCOC(C)C)C4)sc3n2)cc1 (stereo unspecified),1.23% (inactive),–
COc1ccc(OC)c(NC(=O)C2CCCN(S(=O)(=O)c3ccc4c(c3)CCCC(=O)N4)C2)c1 (stereo unspecified),0.833% (inactive),–
O=C(CSc1ncc(S(=O)(=O)c2ccc(Br)cc2)c(=O)[nH]1)Nc1ccc2c(c1)OCCO2,0% (inactive),–
CCCn1c2ccccc2c2cnn(CC(=O)NCCCOC(C)C)c(=O)c21,0% (inactive),–
Cc1c(Cl)cccc1NC(=O)Cn1cc(C(=O)c2cccs2)c2ccccc21,2.88% (inactive),–

SMILES,GFP activation,Potency
Cc1ccccc1-n1nnc2c(=O)oc3ccccc3c21,–,15.8 µM (active)
O=C(CSc1oc(-c2ccco2)nc1S(=O)(=O)c1ccccc1)c1ccc(Cl)cc1,-0.954% (inactive),–
Cc1ccc(/C=N/NC(=S)Nc2cccc(S(=O)(=O)N(C)C)c2)o1,–,3.98 µM (active)
COc1ccc(Cn2c(=O)c3oc4ccccc4c3n(CC(=O)Nc3ccc(F)cc3F)c2=O)cc1,–,11.2 µM (active)
COc1cc(OC)cc(C(=O)Nc2ccc3nc(Nc4cccc(C(F)(F)F)c4)cc(C)c3c2)c1,-1.23% (inactive),–
CCNS(=O)(=O)c1ccc(NC(=O)CSc2nc(-c3ccco3)cc(C(F)(F)F)n2)cc1,-0.962% (inactive),–
Cc1ccc(NC(=O)Cc2ccc(NC(=O)N3CCCCc4ccccc43)cc2)cc1,0.833% (inactive),–
CCS(=O)(=O)c1ncc(N(Cc2ccc(F)cc2)Cc2ccco2)c(C(=O)Nc2cc(C)ccc2C)n1,-2.39% (inactive),–
CCOC(=O)C(=Cc1ccccc1OC)C(=O)OCC,–,22.4 µM (active)
COc1ccc(CCNC(=O)CCCn2c(=O)c3ccccc3n(Cc3ccc(C)cc3)c2=O)cc1OC,0% (inactive),–
Cn1cc(/C=C/c2nc3ccccc3c(=O)n2-c2cccc([N+](=O)[O-])c2)c2ccccc21,0.971% (inactive),–
Fc1ccc(-n2ncc3c(Nc4ccc(Oc5ccccc5)cc4)ncnc32)cc1,2.05% (inactive),–
N#Cc1c(-c2ccc(F)cc2)cc(C2CC2)nc1SCC(=O)c1cccs1,–,10 µM (active)
COc1ccc(CCNC(=O)c2cn(C)c3ccc(S(=O)(=O)N(C)C4CCCCC4)cc3c2=O)cc1OC,1.22% (inactive),–
Cn1c(C(=O)Nc2cccc(C(F)(F)F)c2)cc2c(=O)n3ccccc3nc21,2.82% (inactive),–
Cc1cccc(C(=O)Nc2ccc(S(=O)(=O)N3CCCCC3c3cccnc3)cc2)c1 (stereo unspecified),0% (inactive),–
CCOC(=O)CNC(=O)c1cc2c(=O)n3cccc(C)c3nc2s1,-0.885% (inactive),–
CCOc1ccccc1C(=O)Nc1ccc2c(c1)N(C)C(=O)c1ccccc1S2,9.09% (inactive),–
Cc1ccc(NC(=O)CN2c3ccccc3S(=O)(=O)c3ccccc32)cc1F,1.72% (inactive),–
Cc1ccc(-c2cc(C(=O)N/N=C/C=C/c3ccco3)c3ccccc3n2)cc1C,2.16% (inactive),–
COc1ccc(C2C(=O)N(C3CCCCCC3)CC(=O)N2CCc2ccc(Cl)cc2)cc1OC (stereo unspecified),0.873% (inactive),–

SMILES,GFP activation,Potency
CCOC(=O)c1ccc(NC(=O)CSc2nc3c([nH]c4ccccc43)c(=O)n2C)cc1,11.1% (inactive),–
CCOCCCNC(=O)c1c(NC(=O)Cc2coc3c(C)c(C)ccc23)sc2c1CCC2,-1.02% (inactive),–
Cc1cc(Cl)ccc1NC(=O)Cc1ccc(NC(=O)N2CCCCc3ccccc32)cc1,0% (inactive),–
CCOC(=O)C1CCCN(S(=O)(=O)c2cc(-c3cc(C)no3)ccc2OC)C1 (stereo unspecified),-1.08% (inactive),–
COc1cccc(C(=O)Nc2ccc(-c3cc(C(F)(F)F)nn3-c3ccccc3)cc2)c1,1.08% (inactive),–
COC(=O)c1scc(-c2ccc(C)cc2)c1S(=O)(=O)Nc1cc(Cl)c(OC)cc1OC,0% (inactive),–
CN(C)S(=O)(=O)c1cccc(NC(=S)NCc2ccc3c(c2)OCO3)c1,0.935% (inactive),–
CC1=NN(Cc2ccccc2)C(=O)/C1=C/c1ccc(N(C)C)cc1,-0.855% (inactive),–
COc1cc(N2CCCC2)c(OC)cc1/C=C(/C#N)c1cccc(Br)c1,–,3.55 µM (active)
CC(=O)N1c2ccc(S(=O)(=O)N3CCCCCC3)cc2CC1C(=O)NCc1ccccc1C (stereo unspecified),14.2% (inactive),–
Cc1cc(Nc2cccc(C(F)(F)F)c2)nc2ccc(NC(=O)c3ccc(=O)[nH]c3)cc12,-0.401% (inactive),–
Clc1cccc(N=C2NN=C(c3ccc4c(c3)OCCO4)CS2)c1,-7.25% (inactive),–
O=C1NCC(=O)N(Cc2ccccc2)/C1=C/c1ccccc1,-0.292% (inactive),–
Cc1cc2oc(C(=O)N(Cc3ccc(Cl)cc3)Cc3ccco3)c(C)c2cc1Cl,-1.85% (inactive),–
CC1(C)N=C(SCc2ccccc2Cl)c2ccccc2N1,0% (inactive),–
Cc1ccc(-n2c3nc(=O)[nH]c(=O)c-3cc3c(Cl)cccc32)cc1,0.833% (inactive),–
COc1ccc(C(=O)N2CCC(c3nc4ccccc4o3)CC2)cc1,0% (inactive),–
Cc1ccccc1C(=O)Nc1nnc(S(=O)(=O)N(C)c2ccc(Cl)cc2)s1,3.16% (inactive),–
Nc1c(C(=O)c2cccs2)sc2nsc(SCCN3CCCCC3)c12,–,3.55 µM (active)

# From PubChem BioAssay AID1865 (National Center for Advancing Translational Sciences (NCATS), 2009)
